# Reference: the supplement of paper PMC10849652
# About 8,800 targets were measured; listed, in parts, are those with a hit and a random draw of the rest. About 0.5% of all pairs of compound and target were hits. A number with no mark means an inactive call.
# Experiments:
# Assay in all cases: log2 fold change, soluble protein after heating vs DMSO (PISA); higher = thermal stabilisation; K562 lysate, 10 uM; active = over 0.2 and 3.5 SD of the protein, either way, in both replicates (recomputed)
# vorinostat = compound: O=C(CCCCCCC(=O)Nc1ccccc1)NO [vorinostat]
# Procedure, shortened: (§1)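 K562 pellets were dounce-homogenised in PBS pH 7.4 containing 1 mM MgCl2, and the crude extract, at 1 mg/mL protein, was exposed to 10 μM compound for 30 min. Aliquots were heated for 3 min across 48°C-58°C, pooled, brought to 0.5% NP-40 at 4°C and spun at 21,000xg for 90 min, with the supernatant taken as soluble protein. TMTpro 16plex LC-MS/MS with equalised channel sums quantified that protein. Values are log-two fold changes in thermal stability relative to solvent controls, taken from duplicates.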
# silmitasertib = compound: O=C(O)c1ccc2c(c1)nc(Nc1cccc(Cl)c1)c1ccncc12 [silmitasertib]
# Procedure, shortened: as §1
# entospletinib = compound: c1cn2cc(-c3ccc4cn[nH]c4c3)nc(Nc3ccc(N4CCOCC4)cc3)c2n1 [entospletinib]
# Procedure, shortened: as §1
# [1] = compound: NCC(=O)Nc1ccc(-n2nc(C(F)(F)F)cc2-c2ccc3c(ccc4ccccc43)c2)cc1
# Procedure, shortened: as §1
# [2] = compound: O=C1NC(=O)C(c2cnc3ccccn23)=C1c1cn2c3c(cc(F)cc13)CN(C(=O)N1CCCCC1)CC2
# Procedure, shortened: as §1
# UniProt P02774, sequence (P02774 whole entry, looked up): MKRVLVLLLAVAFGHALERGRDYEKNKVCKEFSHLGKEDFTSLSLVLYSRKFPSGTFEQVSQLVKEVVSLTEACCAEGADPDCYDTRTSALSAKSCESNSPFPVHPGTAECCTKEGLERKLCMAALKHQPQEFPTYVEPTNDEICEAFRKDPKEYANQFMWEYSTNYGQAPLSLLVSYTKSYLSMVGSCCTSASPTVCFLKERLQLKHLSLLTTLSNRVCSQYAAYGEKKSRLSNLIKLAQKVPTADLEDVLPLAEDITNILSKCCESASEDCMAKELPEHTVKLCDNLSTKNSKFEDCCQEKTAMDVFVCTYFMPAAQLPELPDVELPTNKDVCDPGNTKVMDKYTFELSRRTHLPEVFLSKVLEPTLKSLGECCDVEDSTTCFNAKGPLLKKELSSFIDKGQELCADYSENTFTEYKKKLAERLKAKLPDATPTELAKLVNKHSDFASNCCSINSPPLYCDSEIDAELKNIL
# UniProt Q08426, sequence (Q08426 whole entry, looked up): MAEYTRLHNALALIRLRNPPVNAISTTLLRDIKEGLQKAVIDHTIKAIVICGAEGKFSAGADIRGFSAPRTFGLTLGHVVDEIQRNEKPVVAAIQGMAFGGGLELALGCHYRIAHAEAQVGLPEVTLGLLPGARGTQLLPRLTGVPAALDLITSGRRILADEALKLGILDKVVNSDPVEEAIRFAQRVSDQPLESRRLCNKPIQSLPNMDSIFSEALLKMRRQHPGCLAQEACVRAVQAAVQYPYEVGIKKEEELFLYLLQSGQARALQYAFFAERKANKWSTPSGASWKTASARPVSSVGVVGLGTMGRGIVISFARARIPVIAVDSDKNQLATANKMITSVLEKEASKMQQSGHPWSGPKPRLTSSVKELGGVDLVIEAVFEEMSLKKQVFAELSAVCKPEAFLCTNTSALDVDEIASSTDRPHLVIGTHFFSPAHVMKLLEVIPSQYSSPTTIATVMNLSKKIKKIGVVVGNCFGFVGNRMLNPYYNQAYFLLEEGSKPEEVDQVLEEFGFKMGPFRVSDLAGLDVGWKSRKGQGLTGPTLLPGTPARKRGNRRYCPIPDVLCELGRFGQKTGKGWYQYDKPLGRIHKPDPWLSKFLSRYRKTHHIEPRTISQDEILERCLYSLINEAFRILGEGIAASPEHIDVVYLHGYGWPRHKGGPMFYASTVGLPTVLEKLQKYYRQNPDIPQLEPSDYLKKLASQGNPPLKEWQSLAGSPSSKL
# UniProt Q9P0K8, sequence (Q9P0K8 whole entry, looked up): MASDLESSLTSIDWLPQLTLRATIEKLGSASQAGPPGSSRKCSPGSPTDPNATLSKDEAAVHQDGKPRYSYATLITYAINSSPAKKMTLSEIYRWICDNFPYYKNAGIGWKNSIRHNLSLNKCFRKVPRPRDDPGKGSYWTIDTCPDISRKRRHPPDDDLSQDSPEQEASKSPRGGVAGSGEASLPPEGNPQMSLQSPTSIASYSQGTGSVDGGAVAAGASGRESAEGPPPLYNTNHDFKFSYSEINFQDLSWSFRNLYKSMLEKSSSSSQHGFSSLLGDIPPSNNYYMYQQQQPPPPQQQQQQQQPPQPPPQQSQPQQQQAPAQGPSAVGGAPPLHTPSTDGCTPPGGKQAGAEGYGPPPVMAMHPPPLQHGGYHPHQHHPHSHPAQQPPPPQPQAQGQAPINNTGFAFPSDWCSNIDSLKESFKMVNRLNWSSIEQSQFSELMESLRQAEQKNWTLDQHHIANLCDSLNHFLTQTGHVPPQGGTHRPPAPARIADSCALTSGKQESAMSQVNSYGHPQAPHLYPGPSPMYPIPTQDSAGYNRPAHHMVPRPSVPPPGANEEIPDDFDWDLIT
# UniProt Q9H6S3, sequence (Q9H6S3 whole entry, looked up): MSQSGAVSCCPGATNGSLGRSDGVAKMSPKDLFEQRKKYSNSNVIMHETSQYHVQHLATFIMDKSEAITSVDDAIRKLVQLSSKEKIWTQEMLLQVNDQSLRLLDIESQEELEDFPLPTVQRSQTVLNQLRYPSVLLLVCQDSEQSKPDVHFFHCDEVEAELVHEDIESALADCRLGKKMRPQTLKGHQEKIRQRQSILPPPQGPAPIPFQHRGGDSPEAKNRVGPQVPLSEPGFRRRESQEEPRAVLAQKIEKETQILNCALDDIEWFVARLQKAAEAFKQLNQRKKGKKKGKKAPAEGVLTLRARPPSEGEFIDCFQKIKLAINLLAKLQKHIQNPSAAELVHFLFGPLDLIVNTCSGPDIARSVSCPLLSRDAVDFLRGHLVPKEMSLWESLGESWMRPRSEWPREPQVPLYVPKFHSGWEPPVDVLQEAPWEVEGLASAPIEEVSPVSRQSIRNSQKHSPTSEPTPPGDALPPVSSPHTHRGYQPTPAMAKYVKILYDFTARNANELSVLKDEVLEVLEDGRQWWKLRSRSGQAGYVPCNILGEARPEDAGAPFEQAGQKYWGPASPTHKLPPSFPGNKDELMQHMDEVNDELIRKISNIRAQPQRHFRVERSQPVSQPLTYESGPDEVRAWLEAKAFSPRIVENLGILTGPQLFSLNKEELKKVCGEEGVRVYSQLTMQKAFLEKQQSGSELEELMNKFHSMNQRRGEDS
# UniProt Q5T0N5, sequence (Q5T0N5 whole entry, looked up): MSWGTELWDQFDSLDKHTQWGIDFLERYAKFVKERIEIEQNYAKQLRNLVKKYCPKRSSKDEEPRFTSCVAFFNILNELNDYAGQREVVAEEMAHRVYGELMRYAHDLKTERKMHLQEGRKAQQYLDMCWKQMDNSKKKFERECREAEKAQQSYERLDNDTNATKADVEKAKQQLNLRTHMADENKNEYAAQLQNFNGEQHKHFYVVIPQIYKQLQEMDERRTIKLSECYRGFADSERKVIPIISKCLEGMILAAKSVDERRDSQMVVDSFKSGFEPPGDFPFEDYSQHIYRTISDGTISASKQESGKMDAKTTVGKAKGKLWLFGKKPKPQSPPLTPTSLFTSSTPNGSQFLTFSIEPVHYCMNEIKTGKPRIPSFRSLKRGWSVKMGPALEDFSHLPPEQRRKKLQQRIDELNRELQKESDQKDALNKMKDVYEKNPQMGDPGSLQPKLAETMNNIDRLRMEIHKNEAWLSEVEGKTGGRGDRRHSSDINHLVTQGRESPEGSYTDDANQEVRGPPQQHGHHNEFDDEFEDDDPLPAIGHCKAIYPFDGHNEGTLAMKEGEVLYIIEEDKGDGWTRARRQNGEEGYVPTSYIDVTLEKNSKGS
# UniProt P35916, sequence (P35916 whole entry, looked up): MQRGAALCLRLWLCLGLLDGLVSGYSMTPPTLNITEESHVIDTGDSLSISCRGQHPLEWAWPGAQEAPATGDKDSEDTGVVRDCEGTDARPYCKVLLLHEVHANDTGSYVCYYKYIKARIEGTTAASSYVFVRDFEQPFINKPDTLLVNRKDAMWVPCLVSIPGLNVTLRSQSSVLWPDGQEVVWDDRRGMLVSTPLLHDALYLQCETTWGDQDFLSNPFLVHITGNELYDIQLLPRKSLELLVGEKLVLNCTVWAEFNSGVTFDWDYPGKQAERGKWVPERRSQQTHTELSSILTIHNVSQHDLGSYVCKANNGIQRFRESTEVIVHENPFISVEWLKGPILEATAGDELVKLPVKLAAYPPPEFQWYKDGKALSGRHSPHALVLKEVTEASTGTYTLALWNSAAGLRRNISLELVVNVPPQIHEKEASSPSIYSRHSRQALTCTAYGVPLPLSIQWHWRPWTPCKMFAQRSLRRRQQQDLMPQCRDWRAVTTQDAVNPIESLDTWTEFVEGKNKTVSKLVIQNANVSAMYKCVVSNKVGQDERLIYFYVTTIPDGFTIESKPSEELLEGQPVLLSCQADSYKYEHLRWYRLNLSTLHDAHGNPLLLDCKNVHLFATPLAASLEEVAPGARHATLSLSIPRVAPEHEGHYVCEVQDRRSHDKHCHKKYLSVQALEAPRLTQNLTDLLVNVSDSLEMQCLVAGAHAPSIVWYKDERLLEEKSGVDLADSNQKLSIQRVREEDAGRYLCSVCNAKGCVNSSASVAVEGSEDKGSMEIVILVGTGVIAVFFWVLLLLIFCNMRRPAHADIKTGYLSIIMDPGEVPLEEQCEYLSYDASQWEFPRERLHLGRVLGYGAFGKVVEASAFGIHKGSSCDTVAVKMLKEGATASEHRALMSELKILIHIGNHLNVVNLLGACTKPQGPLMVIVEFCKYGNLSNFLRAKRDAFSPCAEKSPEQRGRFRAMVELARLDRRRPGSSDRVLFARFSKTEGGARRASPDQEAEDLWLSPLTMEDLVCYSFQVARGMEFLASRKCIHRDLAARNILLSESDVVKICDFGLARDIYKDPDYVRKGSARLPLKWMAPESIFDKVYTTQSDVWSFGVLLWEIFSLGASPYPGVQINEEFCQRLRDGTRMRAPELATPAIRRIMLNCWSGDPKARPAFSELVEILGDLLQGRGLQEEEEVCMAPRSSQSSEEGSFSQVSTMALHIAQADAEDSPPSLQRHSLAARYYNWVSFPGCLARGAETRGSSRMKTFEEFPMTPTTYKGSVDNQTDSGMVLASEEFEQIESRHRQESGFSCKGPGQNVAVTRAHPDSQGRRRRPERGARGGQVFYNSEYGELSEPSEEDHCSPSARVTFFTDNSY
# UniProt P09104, sequence (P09104 whole entry, looked up): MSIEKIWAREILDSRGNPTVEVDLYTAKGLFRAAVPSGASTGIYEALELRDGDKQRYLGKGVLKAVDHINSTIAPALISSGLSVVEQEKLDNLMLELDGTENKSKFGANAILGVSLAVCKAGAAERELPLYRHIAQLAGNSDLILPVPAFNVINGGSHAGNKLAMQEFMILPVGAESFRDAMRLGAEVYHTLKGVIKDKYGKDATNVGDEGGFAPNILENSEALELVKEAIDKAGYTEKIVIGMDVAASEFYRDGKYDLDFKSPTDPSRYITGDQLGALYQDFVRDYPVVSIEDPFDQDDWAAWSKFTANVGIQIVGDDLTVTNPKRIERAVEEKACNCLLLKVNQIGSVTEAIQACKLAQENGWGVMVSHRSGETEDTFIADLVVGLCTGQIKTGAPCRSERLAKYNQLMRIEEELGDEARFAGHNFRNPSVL
# UniProt Q9UKR5, sequence (Q9UKR5 whole entry, looked up): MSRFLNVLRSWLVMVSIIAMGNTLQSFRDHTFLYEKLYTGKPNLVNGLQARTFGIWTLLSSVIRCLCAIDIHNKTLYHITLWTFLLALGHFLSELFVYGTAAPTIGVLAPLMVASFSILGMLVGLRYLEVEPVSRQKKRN
Target,log2 fold change (vorinostat),log2 fold change (silmitasertib),log2 fold change (entospletinib),log2 fold change [1],log2 fold change [2]
FOXJ2 (UniProt Q9P0K8),-0.208,-0.058,0.033,–,–
EID1 (UniProt Q9Y6B2),-0.192,0.191,-0.143,–,–
FAM114A2 (UniProt Q9NRY5),0.262,-0.015,0,-0.056,-0.034
EWSR1 (UniProt H7BY36),–,–,0.016,0.136,-0.047
FAM118B (UniProt Q9BPY3),-0.273 (active),0.018,-0.005,0,0
DUS3L (UniProt Q96G46),-0.08,0.036,0.014,0.002,-0.007
DST isoform 3 (UniProt Q03001),-0.041,0.087,-0.004,–,–
GC isoform 3 (UniProt P02774),–,–,-0.053,-0.058,0.076
FOXL2 (UniProt P58012),-0.501,-0.027,-0.352,–,–
ENO1 isoform 2 (UniProt P06733),0.099,0.045,-0.05,-0.008,0.005
ERG28 (UniProt Q9UKR5),–,–,0.009,–,–
"EPB41, A0A2R8Y783",–,–,0.393,-0.071,–
ESRRA (UniProt P11474),–,0.063,-0.034,-0.094,0.026
GIPC3 (UniProt Q8TF64),-0.336,0.044,-0.017,–,-0.007
FARSB (UniProt Q9NSD9),0.015,0.013,0.011,-0.01,-0.013
EPS8L2 (UniProt Q9H6S3),0.017,-0.019,0.33 (active),–,0.026
FLT4 (UniProt P35916),-0.435 (active),0.178,0.054,-0.097,–
GEMIN2 (UniProt O14893),-0.425 (active),0.002,-0.005,0.003,0.04

Target,log2 fold change (vorinostat),log2 fold change (silmitasertib),log2 fold change (entospletinib),log2 fold change [1],log2 fold change [2]
EXO5 (UniProt Q9H790),0.043,-0.06,–,–,0.054
DYRK1A isoform 2 (UniProt Q13627),-0.222,-0.035,–,–,0.002
FNBP1L (UniProt Q5T0N5),-0.373 (active),0.102,0.017,0.001,-0.041
EPB41 isoform 4 (UniProt P11171),0.071,0.101,–,–,-0.085
FAT1 (UniProt Q14517),-0.229,0.077,-0.034,–,-0.196
FNDC3A (UniProt Q9Y2H6),-0.018,-0.119,–,–,-0.146
GART (UniProt C9JZG2),–,–,0.037,–,-0.069
FADS3 (UniProt Q9Y5Q0),0.247,-0.126,-0.185,0.21,0.004
FYCO1 isoform 4 (UniProt Q9BQS8),-0.002,0.047,-0.002,-0.002,0.033
GDE1 (UniProt Q9NZC3),-0.007,0.006,-0.162,–,0.04
FMNL2 isoform 3 (UniProt Q96PY5),-0.587 (active),-0.027,–,–,0.045
GCA (UniProt P28676),1.36 (active),-0.104,–,–,–
ESRRB isoform 1 (UniProt O95718),–,0.087,–,–,–
ENO2 (UniProt P09104),0.03,-0.014,-0.068,-0.021,0.001
EHHADH (UniProt Q08426),0.706 (active),-0.035,-0.013,–,-0.048
FTSJ1 isoform 2 (UniProt Q9UET6),–,–,0.047,-0.109,–
GBA2 (UniProt Q9HCG7),-0.089,-0.004,-0.102,–,-0.091
EIF2AK3 (UniProt Q9NZJ5),-0.142,0.241,–,–,–
